Compound activity (PubChem)
PAFAH1B3 inh: PAFAH1B3 (human) inhibition. recombinant PAFAH1B3, FP-rhodamine probe, fluorescence polarization. inhibition, % at 3.39 µM. hit rate 0.28% among 340,000. Q15102. AID 492972;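 active = inhibition above the screen-wide average of all tested compounds plus 3 SD, cut at about 25% in these data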
Target sequence (Q15102 whole entry, looked up): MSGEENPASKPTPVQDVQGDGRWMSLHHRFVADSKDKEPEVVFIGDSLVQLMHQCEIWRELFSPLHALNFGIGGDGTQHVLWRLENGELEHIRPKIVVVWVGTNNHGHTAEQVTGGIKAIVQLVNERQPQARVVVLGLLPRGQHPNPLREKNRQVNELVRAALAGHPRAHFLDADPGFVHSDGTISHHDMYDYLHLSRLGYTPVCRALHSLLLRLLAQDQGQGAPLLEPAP
EBNA-1 inhibitor: blocks EBNA-1 binding to DNA | hit rate 0.34% among 300,000 | AID 1950 | inhibition, % at 14.8 µM | EBNA-1 DNA binding, fluorescence polarization; in the data active = inhibition above about 28%
PAFAH1B2 inh: inhibitors of human PAFAH1B2; P68402; recombinant PAFAH1B2, FP-rhodamine activity probe, fluorescence polarization; inhibition, % at 3.39 µM; hit rate 1.2% among 340,000; AID 492953;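 active = inhibition above the mean of all tested compounds plus 3 SD, cut at about 24% in these data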
ZTA DNA inh: ZTA (EBV) inhibition in EBNA-1 counter-screen; P03206; ZTA-DNA binding, fluorescence polarization; inhibition, % at 11 µM; hit rate 0.15% among 320,000; AID 2234; in the data active = inhibition above about 33%
Target sequence (P03206 whole entry, looked up): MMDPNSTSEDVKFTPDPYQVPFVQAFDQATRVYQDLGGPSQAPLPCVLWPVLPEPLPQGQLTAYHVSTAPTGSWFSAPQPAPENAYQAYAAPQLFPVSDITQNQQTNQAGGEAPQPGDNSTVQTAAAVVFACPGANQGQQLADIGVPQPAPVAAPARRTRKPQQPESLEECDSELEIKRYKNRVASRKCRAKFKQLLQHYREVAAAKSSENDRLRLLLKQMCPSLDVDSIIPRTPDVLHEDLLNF
PAFAH2 inh: inhibitors of human PAFAH2; recombinant PAFAH2, FP-rhodamine activity probe, fluorescence polarization; hit rate 0.99% among 340,000; inhibition, % at 3.39 µM; Q99487;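 active = inhibition above the mean over all tested compounds plus 3 SD, cut at about 30% in these data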;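 note: inhibitors block probe labeling of enzyme so polarization drops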
rCAG RNA binder: r(CAG) repeat RNA binding | AID 651821 | inhibition, % at 3 µM | hit rate 1.3% among 370,000 | TO-PRO-1 dye displacement fluorescence;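 active = inhibition above the plate cutoff, the mean of all test compounds on that plate plus 3 SD, cut at about 35% in these data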;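 note: higher means more dye released from RNA so lower well fluorescence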
EBNA-1 confirm: EBNA-1 (EBV) inhibition, confirmation; shares compounds with EBNA-1 inhibitor; Recombinant EBNA-1 DBD, Cy5-DNA fluorescence polarization; inhibition, % at 14.8 µM; hit rate 35% among 830;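 active = mean inhibition across replicates above a set limit taken from the earlier primary screen, cut at about 28% in these data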
ZTA DNA inh trip: ZTA (EBV) inhibition, triplicate counter-screen; shares compounds with EBNA-1 inhibitor; Zta-ZRE DNA binding, Cy5 fluorescence polarization; inhibition, % at 11.1 µM; 830 tested, under 10 active; AID 2328;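 active = mean inhibition over triplicates above a set limit taken from the primary EBNA-1 screen, cut at about 37% in these data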;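 note: purified full length Zta protein with Cy5 labeled ZRE DNA probe; inhibitors lower polarization by freeing the labeled DNA probe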
Hits are given with their value; – = inactive; · = no result shown. This is a sample that favours compounds with a hit; in the whole collection about 2.9% have one here.

SMILES	PAFAH1B3 inh	EBNA-1 inhibitor	PAFAH1B2 inh	ZTA DNA inh	PAFAH2 inh	rCAG RNA binder	EBNA-1 confirm	ZTA DNA inh trip
CCS(=O)(=O)Nc1ccc2c(c1)C(=O)N(C)[C@@H]1CC[C@H](CC(=O)N3CCCCC3)O[C@H]1CO2	·	·	·	·	·	–	·	·
CCCCN(CC)CCNC(=O)CN1C(=O)COc2ccc(S(=O)(=O)N3CCCC3)cc21	–	77	–	–	–	–	–	–
COc1ccc(Cl)cc1NC(=O)CN1CCN(S(=O)(=O)c2ccc(F)cc2)CC1	–	44	–	–	–	–	91	–
COc1ccc2c(c1)CN1C(=O)N(Cc3ccccc3)S(=O)(=O)CC21 (stereo unspecified)	·	·	·	·	·	–	·	·
Cc1ccc(NC(=O)NCc2ccc3c(c2)OCO3)cc1C	–	30	–	–	–	–	–	–
CCOc1ccc(C(=O)NCCCCNC(=O)c2ccc(OCC)cc2)cc1	–	28.1	–	–	–	–	–	–
Cc1cccc(C)c1NC(=O)Cn1nnc(C(=O)Nc2ccc(F)cc2F)c1N	–	28	–	–	–	–	29	–
CC(C)CC(C)c1cc(N)nc2nc3ccccc3n12 (stereo unspecified)	–	–	–	–	–	–	·	·
COc1ccc(/C=C(/NC(=O)c2ccc(OC)c(OC)c2)C(=O)NCCc2c[nH]c3ccccc23)cc1	–	–	–	–	–	–	·	·
COc1ccc(NC(=O)c2ccccc2NC(=O)COc2ccccc2)cc1	–	–	–	–	–	–	·	·
CCOc1cccc(-c2nnc(SCC(=O)Nc3ccc4c(c3)OCO4)n2N)c1	·	·	·	·	·	–	·	·
CCc1nnc(NC(=O)CSc2ccc(-c3nc4ccc(C)cc4[nH]3)cn2)s1	–	44.6	–	–	–	–	–	–
COC(=O)[C@H](C(C)C)N(CCc1cn(Cc2ccc(C)cc2)nn1)S(=O)(=O)c1ccccc1Br	·	·	·	·	·	–	·	·
CC(C)NC(=O)C1(C)CN(S(C)(=O)=O)CC(=O)N1C1CC1 (stereo unspecified)	·	·	·	·	·	–	·	·
CCCCN(C(=O)CCCSc1nc2ccccc2[nH]1)c1c(N)n(Cc2ccccc2)c(=O)[nH]c1=O	–	–	–	–	–	–	·	·
O=C(O)c1ccccc1C(=O)c1ccc(Cl)cc1	–	–	–	–	–	–	·	·
NC(=O)c1cccc(-c2ccnc3c2CC(C(=O)NCCc2ccccc2)O3)c1 (stereo unspecified)	·	·	·	·	·	–	·	·
CCOc1ccc(NC(=O)CCn2c(=S)oc3ccccc32)cc1	–	–	–	–	–	–	·	·
COc1ccccc1C(=O)Nc1nc2cc3c(cc2s1)OCO3	–	–	–	–	–	–	·	·
CC1=CC2=NC(=O)/C(=C\c3cn(C)c4ccccc34)C(=N)N2O1	–	40	–	–	–	–	91	–
CCn1c(C)cc(/C=C2\NC(=O)N(CC(=O)Nc3ccc(F)cc3)C2=O)c1C	–	–	–	–	–	–	·	·
CCCCCCCCN1C(=O)[C@@H](CC(=O)N2CCOCC2)C[C@@]2(C(=O)OC)C1=C[C@H](COCc1ccccc1)O[C@@H]2C	·	·	·	·	·	–	·	·
Cc1ccc(S(=O)(=O)/N=C2/NC(=O)/C(=C\c3cc(Br)cc(Br)c3O)S2)cc1	–	·	–	·	–	·	·	·
CCOC(=O)[C@H]1[C@H]2COc3ccc(Cl)cc3[C@@H]2N2C(=O)c3ccc(Cl)cc3NC(=O)[C@@]12C	–	77	–	–	–	–	82	–
COC(=O)[C@]12C[C@H](CC(=O)NCc3cccc4ccccc34)C(=O)N(Cc3cccc4ccccc34)C1=C[C@H](C1CCCC1)O[C@@H]2C	·	·	·	·	·	–	·	·
Cc1cccc(N(C(=O)c2snc(C(N)=O)c2N)C(C(=O)NCC2CCCO2)c2ccc(N(C)C)cc2)c1C (stereo unspecified)	–	40.2	–	–	–	–	97.4	–
CSc1nc2ccc(NC(=O)c3ccc(Cl)s3)cc2s1	–	38	–	–	–	–	34	–
O=C(NCC1OCCc2ccccc21)c1ccc(NC(=O)c2ccccc2Cl)cc1 (stereo unspecified)	–	–	–	–	–	–	·	·
